Laboratory results published in PubChem BioAssay AID588342 (National Center for Advancing Translational Sciences (NCATS), 2011).
Among all 360,000 compounds or so, about 25,000 (6.9%) were called active. Roughly 9% stayed inconclusive and do not appear here. The entries come from a sample that favours actives as a whole. Values without a mark were called inactive. Calls come from the whole dose curve; as a rule, active = well fitted inhibition curve with a large enough effect; inconclusive = small, poorly fitted or top-dose-only effect; inactive = flat fitted curve, though single readings scatter.

These molecules were tested against Luciferin 4-monooxygenase (Photinus pyralis) (UniProt P08659) (assay: qHTS profiling assay for firefly luciferase inhibitor/activator using purifed enzyme and Km concentrations of substrates (counterscreen for miR-21 project)). Details: purified FLuc, luminescence inhibition; series mostly up to 57.5 µM; activity change, negative = inhibition: at the top concentration.
Summary of the method: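 Purified P. pyralis luciferase, 10 nM final, with Km-level 10 uM D-luciferin and 10 uM ATP in 50 mM Tris acetate pH 7.5, 10 mM Mg acetate, 0.01% Tween-20, 0.05% BSA; 6-point qHTS titration about 60 µM downward; luminescence read.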
Note: nearly all actives have a fitted effect of over 55% in size.
Potency is the fitted concentration of half-maximal effect.
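Throughout, for activity change, negative = inhibition: plate controls were vehicle for no effect and reference inhibitor for full effect.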

Chain of Luciferin 4-monooxygenase (Photinus pyralis) (P08659 whole entry, looked up): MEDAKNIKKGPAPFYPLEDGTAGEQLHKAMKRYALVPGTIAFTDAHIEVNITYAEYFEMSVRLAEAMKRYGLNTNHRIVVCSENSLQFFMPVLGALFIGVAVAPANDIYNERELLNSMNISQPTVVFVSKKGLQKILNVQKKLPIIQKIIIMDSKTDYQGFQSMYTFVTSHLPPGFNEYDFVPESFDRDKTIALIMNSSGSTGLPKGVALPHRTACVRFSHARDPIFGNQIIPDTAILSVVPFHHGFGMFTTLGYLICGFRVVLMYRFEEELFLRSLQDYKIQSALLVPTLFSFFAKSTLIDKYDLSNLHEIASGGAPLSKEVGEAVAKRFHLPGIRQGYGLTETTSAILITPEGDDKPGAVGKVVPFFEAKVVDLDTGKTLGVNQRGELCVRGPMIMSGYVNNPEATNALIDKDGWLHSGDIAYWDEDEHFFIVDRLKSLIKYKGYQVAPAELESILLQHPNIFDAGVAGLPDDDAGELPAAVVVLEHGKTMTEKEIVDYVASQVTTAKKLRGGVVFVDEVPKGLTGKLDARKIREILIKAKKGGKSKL

First: Fc1ccc(-c2nn(-c3ccccc3Cl)c3c2cnc2ccccc23)cc1
Second: O=C(NCc1ccccc1)C(c1ccccc1)N(C(=O)c1csnn1)c1ccc(F)cc1 (centres undefined)
The “activity change, negative = inhibition” value of the first is lower: -4.79% for the first, 1.31% for the second.

Compared with `O=C(CN1C2CCC1CC(NC(=O)C1CC1)C2)NCc1ccccc1` (centres undefined), `Cc1cn(C)c(CC(=O)NCc2ccccc2)c1C(=O)O` is lower in “activity change, negative = inhibition” value: -0.129% for the first, -0.767% for the second.

First: COc1ccc(CNC(=O)CN(Cc2ccccc2Cl)C(=O)c2csnn2)cc1
Second: COCCCNC(=O)CNC(=O)c1nn(-c2ccc(OC)cc2)c(=O)c2ccccc12
The “activity change, negative = inhibition” value of the first is higher: 0.712% for the first, -0.501% for the second.

Going from `CCc1nn(CC(=O)Nc2cc(C)cc(C)c2)c(=O)c2cc3sccc3n12` to `COc1cccc2c1cc1c(=O)n(CC(=O)N3CCN(c4ccccc4)CC3)nc(C)n12`, the “activity change, negative = inhibition” value rises from -9% to -1.6%.

Going from `O=C(NCC(c1ccc(Cl)cc1)N1CCOCC1)c1ccccc1F` (centres undefined) to `C/C(CC(=O)Nc1ccc(N(C)C)cc1)=N\NC(=O)c1ccccc1F`, the “activity change, negative = inhibition” value rises from -2.7% to -0.398%.

Going from `COC(=O)c1scc(S(=O)(=O)C(C)(C)C)c1-n1cccc1` to `COc1cc(NS(=O)(=O)c2ccc(NC(C)=O)cc2)cc(OC)c1`, the “activity change, negative = inhibition” value rises from -1.66% to -1.03%.

Going from `O=C(NCCC1=CCCCC1)c1ccc2c(c1)N(Cc1ccccc1F)C(=O)c1ccccc1S2(=O)=O` to `CCOC(=O)c1ccc2c(c1)N(Cc1cccc(OC)c1)C(=O)c1ccccc1S2(=O)=O`, the “activity change, negative = inhibition” value rises from -0.544% to 4.9%.

Compared with `COCCNc1nnc(SCC(=O)NNC(=O)c2ccco2)s1`, `COc1ccc(OC)c(/C=N/NC(=O)CSc2nnc(C)n2-c2ccccc2)c1` is lower in “activity change, negative = inhibition” value: 3.77% for the first, -6.59% for the second.

Compared with `Cc1cccc(Cc2c(C)nc3nc(SCc4ccccc4Cl)nn3c2C)c1`, `Cc1ccc(CNC(=O)CCc2c(C)nc3c(c(C)nn3-c3ccccc3)c2C)cc1` is lower in “activity change, negative = inhibition” value: 1.37% for the first, -3.65% for the second.

Compared with `CCOC(=O)c1ccc(NC(=O)Cn2cc(S(=O)(=O)Cc3ccccc3F)c3ccccc32)cc1`, `Cc1cccc(C(=O)N2CCc3cc(CNC(=O)Cc4ccc(F)cc4)ccc32)c1` is lower in “activity change, negative = inhibition” value: -13.5% for the first, -24% for the second.

Going from `CC(C)(C)NC(=O)CSC(=Nc1ccccc1F)NC#N` to `C/C(=N\NC(=O)Cc1ccc(Cl)cc1)c1ccccn1`, the “activity change, negative = inhibition” value rises from -9.66% to 5.25%.

First: CC1(C)Cc2ccccc2/C(=C/C(=O)c2ccccc2)N1
Second: CCOc1ccccc1/C=N/NC(=O)CNC(=O)COc1ccccc1
The “activity change, negative = inhibition” value of the first is higher: -0.311% for the first, -20% for the second.

Going from `O=C(O)C1CCCN1S(=O)(=O)c1ccc(Br)cc1` (centres undefined) to `O=C(CSc1oc(-c2ccc(F)cc2)nc1S(=O)(=O)c1ccc(Br)cc1)NC1CCCCC1`, the “activity change, negative = inhibition” value rises from -2.95% to -1.9%.

First: CCN(CC)S(=O)(=O)c1ccc(Cl)c(C(=O)NCCN2CCOCC2)c1
Second: COc1cccc(CNC(=O)CN2C(=O)CCc3cc(S(=O)(=O)N4CCOCC4)ccc32)c1
The “activity change, negative = inhibition” value of the first is higher: -0.0874% for the first, -4.52% for the second.

Going from `Cc1nc(-c2ccc(F)cc2)c(CC(=O)N(C)CC(=O)Nc2c(C)cccc2C)s1` to `COc1ccc(-n2nc(C(=O)NCC(=O)Nc3cccc(C)n3)c3ccccc3c2=O)cc1`, the “activity change, negative = inhibition” value rises from -1.73% to 2.32%.

Compared with `COc1ccc(C(=O)NC2CC(C)(C)Cc3c2cnn3-c2ccccc2)c(OC)c1` (centres undefined), `COc1cccc(NC(=O)c2nn(-c3ccc(OC)cc3OC)c(=O)c3ccccc23)c1` is lower in “activity change, negative = inhibition” value: 2.3% for the first, -0.385% for the second.

Compared with `CCCCc1ccc(NS(=O)(=O)c2cccc(C(=O)N3CCCN(C)CC3)c2)cc1`, `O=C(CN1CCCSc2ccccc21)N1CCN(S(=O)(=O)c2cccc(F)c2)CC1` is lower in “activity change, negative = inhibition” value: -0.803% for the first, -1.34% for the second.

Going from `COc1ccc(NS(=O)(=O)c2ccc(NC(=S)NC(=O)/C=C/c3ccc(C)cc3)cc2)nn1` to `COc1cccc(/C=N/NC(=O)CNC(=O)c2ccc(S(=O)(=O)N3CCOCC3)cc2)c1OC`, the “activity change, negative = inhibition” value rises from -2.64% to 0.36%.

Compared with `Cc1ccsc1/C=N/n1c(=S)[nH]nc(C)c1=O`, `CCOC(=O)CNC(=O)c1nn(-c2cccc(OC)c2)c(=O)c2ccccc12` is lower in “activity change, negative = inhibition” value: 3.07% for the first, -18.1% for the second.

Going from `COc1ccc(CC(=O)NCC(=O)N/N=C/c2cc(Br)ccc2OC)cc1` to `COc1cc(/C=N/NC(=O)Cc2ccccc2)cc(OC)c1OC`, the “activity change, negative = inhibition” value rises from -11.2% to -1.02%.

Compared with `COc1cccc(OCc2cc(/C=N/NC(=O)c3nc(Cl)c(Cl)c(N)c3Cl)ccc2OC)c1`, `COc1ccc(-n2nc(C(=O)Nc3cc(OC)c(OC)c(OC)c3)c3ccccc3c2=O)c(OC)c1` is higher in “activity change, negative = inhibition” value: -11.1% for the first, -2.72% for the second.

First: COc1ccc(/C=N/NC(=O)C2CC2)c(OC)c1OC
Second: Cc1[nH]c2ccccc2c1C(=O)C(C)Sc1nnc(C2CC2)o1 (centres undefined)
The “activity change, negative = inhibition” value of the first is lower: -6.25% for the first, 1.18% for the second.

Compared with `CC1=C(C(=O)OCC(C)C)C(c2ccc(OCc3ccccc3)cc2)N2C(=O)CCSC2=N1` (centres undefined), `COc1ccccc1NC(=O)CSC1=Nc2ccccc2C2=NC(CC(=O)NCc3cccs3)C(=O)N12` (centres undefined) is higher in “activity change, negative = inhibition” value: -7.41% for the first, 4.48% for the second.

First: CCCSc1ncc(Cl)c(C(=O)Nc2c(C(=O)Nc3ccccc3)oc3ccccc23)n1
Second: O=C(O)C(c1ccccc1)N1C(=O)/C(=C\c2ccc(-c3cccc(Cl)c3)o2)SC1=S (centres undefined)
The “activity change, negative = inhibition” value of the first is lower: -1.02% for the first, 2.28% for the second.

Going from `O=C(CN1CCCSc2ccccc21)N1CCN(S(=O)(=O)c2ccccc2)CC1` to `CC(=O)N1CCCc2cc(S(=O)(=O)N3CCC(C(=O)NC4CCCCC4)CC3)ccc21`, the “activity change, negative = inhibition” value falls from 1.35% to -3.81%.

Compared with `CN=C1S/C(=C\c2ccc(Sc3ccc(Cl)cc3)o2)C(=O)N1C`, `COc1ccc(-n2nc(C(=O)NCCc3ccc(Cl)cc3)c3c4ccccc4n(C)c3c2=O)cc1Cl` is higher in “activity change, negative = inhibition” value: -3.48% for the first, -1.63% for the second.

With `CC1CN/C(=C\C(=O)c2ccc(Br)cc2)C(=O)N1` (centres undefined) the Potency was 1.9 µM (active).
`COc1ccc(/C=C2/C(=O)N(c3ccccc3)N=C2C)c(OC)c1` was tested, and the Potency was 15.1 µM (active).
For `COc1ccc(/C=C/C(=O)c2ccc(NS(=O)(=O)c3ccc(C)cc3)cc2)cc1O`, the Potency was 6.01 µM (active).
`CCOc1ccc2[nH]c(C(=O)N/N=C/c3cccc(OC)c3OC)cc2c1` was tested, and the Potency was 15.1 µM (active).
For `COc1ccc2[nH]c(C(=O)N/N=C/c3cc(OC)c(OC)c(OC)c3)cc2c1`, the Potency was 12 µM (active).
`COc1cc2cc(C(=O)N/N=C/c3cccc(OC)c3OC)[nH]c2cc1OC` was tested, and the Potency was 16.9 µM (active).
With `C/C(=N\NC(=O)c1ccccc1F)c1ccccn1` the Potency was 2.39 µM (active).
In the case of `N#C/C=C1\Sc2ccccc2C(=O)N1CC(=O)N1CCN(S(=O)(=O)c2ccccc2)CC1`, the Potency is reported as 9.53 µM (active).
In the case of `CN1C(=O)/C(=C\c2ccc(-c3ccccc3)o2)SC1=S`, the Potency is reported as 2.39 µM (active).
With `COc1ccc(-n2nc(C(=O)NCC(=O)N3CCCCCC3)c3ccccc3c2=O)cc1Cl` the Potency was 3.38 µM (active).
With `COc1ccc(-n2nc(C(=O)NCC(=O)N3CCN(c4ccccc4OC)CC3)c3ccccc3c2=O)c(OC)c1` the Potency was 1.69 µM (active).
In the case of `COc1ccc(-n2nc(C(=O)NCC(=O)N3CCC(C(N)=O)CC3)c3ccccc3c2=O)cc1OC`, the Potency is reported as 12 µM (active).
